For 45 compounds, activity change, negative = inhibition results are on record in PubChem BioAssay AID1259415 (National Center for Advancing Translational Sciences (NCATS), 2018).

The whole screen tested about 410,000 compounds, of which about 18,000 (4.4%) were called active. About 7% were inconclusive and are not listed. The sample as a whole holds a higher share of actives than the screen did. Unmarked numbers belong to inactive results. Cut-off read from the data, not from the text of the source: active = activity change below about -60%; inconclusive = no clear call, values can overlap the other calls; inactive = above about -39%.
% is set by controls: 0 for no effect and ±100 for the full control effect.

This assay in a line: qHTS Assay for inhibitors of the human cytomegalovirus (HCMV). Particulars: HFF cells, HCMV-luciferase reporter, 72 h; at 57.5 µM; stronger effect = lower value. Summed up: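 Two compound doses tested in HFFs infected with HCMV-luciferase, MOI 1 PFU/cell, 72 h at 37C. Lysate luminescence read with OneGlo; data normalized against buffer-only and 10uM Salinomycin inhibitor controls.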
As for `Cc1ccc(C)c(NC(=O)CSC2=Nc3ccccc3N=C(c3ccc(F)cc3)C2)c1`, the activity change, negative = inhibition was 22.5%.
Consider `COC1=C[C@@H]2[C@@H]3Cc4ccc(OC)c(O)c4[C@]2(CCN3C)CC1=O`, for which the activity change, negative = inhibition is -68% (active).
To `CC1CCN(S(=O)(=O)c2ccc3c(c2)N(CC(=O)NCCc2ccccc2)C(=O)CO3)CC1` belongs -11.1%.
Turning to `COc1ccc(Nc2cc(C(=O)NCCCN(C)c3ccccc3)c3ccccc3n2)c(OC)c1`, the activity change, negative = inhibition was -2.95%.
Consider `Cc1cc(C)cc(NC(=O)Cc2csc(C)n2)c1`, for which the activity change, negative = inhibition was 53.8%.
Consider `Cc1cc(C)c2nc3nc(C)cc(C)c3c(N)c2c1`, for which the activity change, negative = inhibition was -100% (active).
For `COc1ccc(C)cc1NC(=O)COCc1cc(-c2cccs2)on1` the value was -10.8%; for `CCn1cc(C(=O)N2CC=C(c3ccccc3)CC2)c(=O)c2ccc(C)nc21`, -108% (active).
For `O=C(NCc1ccc(F)cc1)c1ccc(Cn2c(SCc3ccc(F)cc3)nc3cccnc32)cc1` the value was 16%; for `c1ccc2c(c1)C(=NC1CCCCC1)NC2=NC1CCCCC1`, -38.8%.
Take `CCCCN(CC)CCCNC(=O)c1nn(C)c2c1CSc1ccccc1-2`: the activity change, negative = inhibition is -32.8%.
On to `COc1ccccc1C(=O)NCCC(=O)N(C)Cc1cccnc1`, for which the activity change, negative = inhibition is 0%.
`CCCOc1cccc(C(=O)NCCCNC(=O)c2cccnc2)c1`: the activity change, negative = inhibition is -8.85%.
For `Cc1c2cnn(-c3ccccc3)c(=O)c2c(C)n1C(C)C(=O)Nc1ccc(Br)cc1F` (stereo not given), the activity change, negative = inhibition was -30.3%.
For `COc1ccc(-c2nc3ccccc3c(=O)n2CCc2ccc(O)cc2)cc1`, the activity change, negative = inhibition is -62% (active).
To `COc1ccc(C2Nc3ccccc3C(=O)N2c2ccc(Cl)cc2)cc1Cn1cc([N+](=O)[O-])cn1` (stereo not given) belongs 8.39%; to `Cc1cc(C)cc(NC(=O)c2cnc3sc(N4CCCC4)nn3c2=O)c1`, -28.7%; to `CCNS(=O)(=O)c1ccc(CCC(=O)N2CCN(c3ccc(OC)cc3)CC2)cc1`, -33.4%.
To `Cc1n[nH]c(=O)c2c(NC(=O)CSc3ccccc3F)oc(C)c12` belongs -30.8%; to `CCc1cc2c(-c3ccccc3)cc(=O)oc2c2c1OCN(Cc1ccc(C)cc1)C2`, 0.791%.
For the compound `Clc1ccc(CSc2nncn3c2cc2occc23)cc1`, the activity change, negative = inhibition was -20.2%.
To `CCc1ccc(NC(=O)CCNS(=O)(=O)c2cccs2)cc1` belongs 24.2%.
For `CCCCCCNCCn1cnc2c(N)ncnc21` the value was -40%; for `c1nnc2c3c4c(sc3ncn12)CCC4`, -65.9% (active).
To `COc1cc(C)ccc1OCCSc1nc2ccc(NC(=O)c3ccc(C)cc3)cc2s1` belongs 24.3%; to `CC(=O)c1cc(C#N)c(N2CC(C)OC(C)C2)nc1C` (stereo not given), -16.2%; to `CN(C)S(=O)(=O)c1cc(C(=O)Nc2ccn(C)n2)c(Cl)cc1Cl`, 0% (active).
Consider `C=CCOc1c(CNn2cn[nH]c2=S)cccc1OC`, for which the activity change, negative = inhibition is -4.48%.
For `COc1ccc(C)cc1S(=O)(=O)N(CC(=O)Nc1cccc([N+](=O)[O-])c1)c1ccc(C)cc1` the value was -7.9%.
For `Cc1cccc(OCCCC(=O)Nc2ccc(S(=O)(=O)N3CCCC3)cc2)c1` the value was 10.4%; for `COc1ccc(OC)c(C2C3=C(N=c4s/c(=C\c5cccc(O)c5)c(=O)n42)c2ccccc2CC3)c1` (stereo not given), -92.5% (active); for `Cc1c(C#N)c(NC(=O)c2ccccc2)n(Cc2ccccc2)c1C`, -33.4%.
On to `CCN(CC)S(=O)(=O)c1cc([N+](=O)[O-])ccc1N=Nc1c(O)n(C)c2ccccc12`, for which the activity change, negative = inhibition was -37.9%.
To `Oc1ccc(N2CCN(C(=S)NCc3ccccc3)CC2)cc1` belongs -63.6% (active); to `O=c1cc(CSc2ccccn2)nc(N2CCN(c3ccccc3)CC2)[nH]1`, 15.5%.
To `CN1CCN(Cc2nc3cc(NC(=O)COc4ccc([N+](=O)[O-])cc4)ccc3n2C)CC1` belongs 18.6%.
Consider `CCCC(O)(CCC)C(=O)NN(C(=O)CCl)c1cccc(C)c1`, for which the activity change, negative = inhibition was -101% (active).
To `CCOC(=O)c1c(SCC(=O)Nc2cccc(C)c2C)nc(=O)[nH]c1C` belongs -0.768%.
For `O=C(CSc1nccn1Cc1ccc(Cl)cc1)NCc1ccccc1` the value was -18.2%; for `O=C(c1ccc2c(c1)N(Cc1ccccc1F)C(=O)c1ccccc1S2(=O)=O)N1CCOCC1`, 5.01%.
In the case of `CCOC(=O)C1CCCN(C(=O)Cn2ncc3c(C)n(Cc4ccc(F)cc4)c(C)c3c2=O)C1` (stereo not given), the activity change, negative = inhibition was -24.7%.
To `CCOC(=O)N1CCc2c(sc(NCc3cccc(F)c3)c2C(=O)Nc2ccccc2OCC)C1` belongs 30.2%; to `O=C(CSc1ccc(-c2ccco2)nn1)NCc1ccc2c(c1)OCO2`, -3.61%; to `CCOC(=O)c1scc(-c2ccc(C)cc2)c1S(=O)(=O)Nc1cc(C)ccc1C`, -16.6%.
To `Cc1c(NC(=O)CSc2cccc3cccnc23)c(=O)n(-c2ccccc2)n1C` belongs -83.5% (active).
